Bioassay records as filed in PubChem.
Shown are actives, neighbours in structure and some others; about 9.2% of the full set was active somewhere.
NPC1 promoter act = activates the NPC1 promoter | Huh7 NPC1 promoter luciferase reporter, 24 h | Potency, µM (titrated, usually from 9.22 µM), usual class: activators | 320,000 tested, 2.4% active; note: nearly all actives have a fitted effect of over 60% in size
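Luminescence from an NPC1 promoter-driven luciferase reporter in stably transfected Huh7 cells was measured after 24 h compound treatment at 37 °C, followed by 10 min ambient incubation with luciferase detection reagent.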
FLuc counter = firefly luciferase modulation, counter-screen for miR-21 project. P08659. purified FLuc, Km substrates, luminescence inhibition. Potency, µM (titrated, usually from 57.5 µM), actives largely listed as inhibitors. 360,000 tested, 6.9% active; note: nearly all actives have a fitted effect of over 55% in size
Target sequence (P08659 whole entry, looked up): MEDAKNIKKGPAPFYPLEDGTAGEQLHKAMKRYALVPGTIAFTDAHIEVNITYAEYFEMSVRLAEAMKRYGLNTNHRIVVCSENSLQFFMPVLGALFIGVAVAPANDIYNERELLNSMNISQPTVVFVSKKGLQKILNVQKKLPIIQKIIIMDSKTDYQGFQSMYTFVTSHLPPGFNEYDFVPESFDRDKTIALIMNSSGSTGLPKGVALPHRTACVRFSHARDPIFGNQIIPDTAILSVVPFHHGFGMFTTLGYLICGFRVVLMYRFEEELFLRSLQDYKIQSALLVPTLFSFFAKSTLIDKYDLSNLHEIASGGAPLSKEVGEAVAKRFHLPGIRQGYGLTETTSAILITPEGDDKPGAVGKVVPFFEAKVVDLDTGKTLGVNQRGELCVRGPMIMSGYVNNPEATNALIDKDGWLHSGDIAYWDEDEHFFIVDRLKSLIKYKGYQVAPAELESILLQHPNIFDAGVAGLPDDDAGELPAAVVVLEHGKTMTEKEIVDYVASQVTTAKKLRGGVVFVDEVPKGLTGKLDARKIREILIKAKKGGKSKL
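Biochemical qHTS of compounds, final roughly 60 µM downward over six points, against 10 nM purified firefly luciferase using Km concentrations of substrates (10 uM D-luciferin, 10 uM ATP) in Tris acetate pH 7.5 buffer; luminescence output.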
Rab9 promoter act = Rab9 promoter activation; 320,000 tested, 2.8% active; Huh7 Rab9 promoter-luciferase reporter, luminescence, 24 h; Potency, µM (doses to about 9.22 µM), most hits filed as activators; note: nearly all actives have a fitted effect of over 60% in size
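Promoter activation is measured as luciferase luminescence in Huh7 cells stably transfected with a Rab9 promoter–luciferase construct, following 24 h compound exposure at 37 °C and 10 min reagent incubation at ambient temperature.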
ELG1 repair inh = ELG1-dependent DNA repair inhibition; HEK293T ELG1-luciferase reporter, luminescence, 16 h; DNA damage induced by 5-fluorouridine; AID 504467; Potency, µM (highest dose often 46.1 µM), most hits filed as inhibitors; 330,000 tested, 2.3% active; note: nearly all actives have a fitted effect of over 55% in size
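Cells (2,000 per well) received 5-fluorouridine plus test compound or DMSO and were incubated 16 hr at 37 °C, 5% CO2. Luciferase activity was read by luminescence 30 min after ONE-Glo addition; signal suppression marked inhibition of damage-induced ELG1 function.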
SMN2 splice up = SMN2 splice variant enhancement; HEK293 SMN2-luciferase splicing reporter, luminescence, 30-36 h; Potency, µM (highest dose often 46.1 µM), usual class: activators; 210,000 tested, 2.8% active; AID 1458; note: nearly all actives have a fitted effect of over 55% in size
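HEK293 cells carry an SMN2 […]–luciferase reporter in which exon 7 inclusion puts luciferase in frame. Cells were plated 10-12 h before compound addition, then incubated 30-36 h at 37C. ONE-Glo luminescence was read; sodium butyrate at 4.5 mM final served as control.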
ELG1 genotox = induces genotoxicity in HEK293T cells with luciferase-tagged ELG1; HEK293T ELG1-luciferase reporter, luminescence, 16 h; Potency, µM (top dose mostly 46 µM), actives largely listed as activators; 330,000 tested, 1.3% active; AID 504466; note: nearly all actives have a fitted effect of over 60% in size
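Genotoxicity was scored as increased ELG1-luciferase reporter signal, measured by ONE-Glo luminescence (30 min, room temperature). Compound or vehicle exposure of the HEK293T reporter cells lasted 16 hr at 37°C.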
Hits are given with their value; i = inactive; ? = inconclusive; nt = no result shown; [ ] = dose if it differs, or a comment. Calls come from the whole dose curve; as a rule, active = well fitted curve in the direction sought with a large enough effect; inconclusive = small, poorly fitted or top-dose-only effect, or another doubt; inactive = no such curve, though single readings can be large; an effect the other way counts as inactive or inconclusive.

SMILES | NPC1 promoter act | FLuc counter | Rab9 promoter act | ELG1 repair inh | SMN2 splice up | ELG1 genotox
O=C(Nc1ccc([N+](=O)[O-])cc1)c1cc2ccccc2nc1Cl | i | i | i | 18.3µM | nt | i
CCc1ccc(-c2cn3nc(-c4ccccc4)cnc3n2)cc1 | ? | i | 2µM | ? | nt | i
CC(C)c1ccc(N=C2NN=C(c3cccs3)CS2)cc1 | 2µM | 6.01µM | 0.708µM | ? | 12.6µM | ?
Cc1ccc(SCCN2CCC(C)CCC2=O)cc1 (stereo unspecified) | 4µM | 19µM | ? | ? | nt | ?
Cc1ccc(Cl)cc1NC(=O)Cn1c(=O)c2ccccc2n2nncc12 | nt | i | nt | nt | i | nt
COCCn1c(C)cc(C(=O)CSc2nnc(C)s2)c1C | nt | 1.7µM | nt | nt | i | nt
CCN(c1cccc(C)c1)S(=O)(=O)c1nnc(NC(=O)C2CCCCC2)s1 | nt | 15.1µM | nt | nt | nt | nt
CC(=O)N1CCN(C(=O)CSc2ncnc3sc(C)c(C)c23)CC1 | nt | nt | nt | i | nt | i
CCOC(=O)c1csc(NC(=O)c2cccs2)n1 | 2.2µM | 13µM | 2.2µM | ? | nt | ?
CC(C)(C)C1CCc2c(sc(NC(=O)c3cccs3)c2C(N)=O)C1 (stereo unspecified) | ? | 0.536µM | 3.98µM | ? | i | ?
Cc1cc(N2CCOCC2)n2nc(C(F)(F)F)c(-c3ccccc3)c2n1 | i | i | i | i | nt | i
CC(=O)c1cccc(N=Nc2c(C)[nH]c3ccccc23)c1 | i | 24µM | i | i | i | i
C/C(=N\NC(=O)c1ccccn1)c1ccc(Cl)cc1 | 0.79µM | 2.4µM | 0.56µM | ? | nt | ?
Cc1cccc(NC(=O)C(=O)c2cc(C)n(-c3ccccc3)c2C)c1C | nt | i | nt | nt | nt | nt
Cc1cccc(C(=O)N[C@H](C(=O)Nc2ccc(C)c(S(=O)(=O)N(C)C)c2)C(C)C)c1 | i | i | i | ? | i | i
Cc1ccc(NC(=O)Nc2cccs2)cc1 | 2.8µM | 2.4µM | 2.2µM | ? | 16µM | i
O=C(NCCc1ccccc1)c1cnc2ccccc2n1 | 3.55µM | 8.49µM | 1.41µM | ? | nt | ?
COc1ccc(OC)c(NC(=O)CN2CCC(C(=O)c3ccc(C)cc3)CC2)c1 | i | i | i | 21µM | i | i
CCCCc1n[nH]c2c1/C(=N/OCC)CC(C)(C)C2 | i | i | i | ? | nt | i
Cc1cccn2cc(CNc3ccccc3)nc12 | ? | ? | ? | ? | 22µM | 21µM
NC(=S)N/N=C/c1ccc(-c2cccc([N+](=O)[O-])c2)o1 | i | ? | i | i | i | i
CSc1ccc(CN(C)C(=O)C2CCN(C(=O)Nc3ccccc3)CC2)cc1 | i | nt | i | ? | nt | i
CCC(=O)Nc1ccc(C(=O)COC(=O)Cc2ccsc2)cc1 | i | 10.7µM | i | i | nt | i
COc1ccc(CNC(=O)Cn2ncn3cccc3c2=O)cc1 | ? | 21µM | 1.6µM | ? | 11µM | ?
O=C(N/N=C/c1ccoc1)c1ccc([N+](=O)[O-])cc1 | i | 21µM | i | i | nt | i
SMILES | NPC1 promoter act | FLuc counter | Rab9 promoter act | ELG1 repair inh | SMN2 splice up | ELG1 genotox
CN1N=C2c3ccccc3CCC2C1c1ccc(F)cc1 (stereo unspecified) | ? | ? | 2.5µM | ? | nt | i
O=C(Nc1ccccc1)Nc1cccc2nsnc12 | 4.47µM | 7.57µM | 3.16µM | ? | 11.2µM | ?
CCOC(=O)c1n[nH]c(=O)c2ccccc12 | i | i | i | i | nt | i
Cc1ccc(-n2nc3ccc(N)cc3n2)cc1 | ? | 0.54µM | 0.5µM | ? | 3.2µM | 1.4µM
CC(C)(C)NC(=O)c1ccc2c(c1)N(CC(=O)N1CCCCC1)C(=O)C(C)(C)O2 | i | i | i | i | nt | i
O=C(CCN1C(=O)/C(=C/c2ccccc2)SC1=S)Nc1ccccn1 | i | i | i | i | nt | i
O=C(Nc1cccc(-c2cn3cccnc3n2)c1)c1ccc2c(c1)OCO2 | i | 12µM | i | ? | i | i
Cc1cc(C)c(NC(=O)CNC(=O)CSc2nnc(N)s2)c(C)c1 | i | i | i | i | nt | i
CC(C)CSc1nnc(N)s1 | i | i | i[1.84 µM] | i | i | i
Cc1ccc(/C=N/NC(=O)CNC(=O)c2cccs2)o1 | i | i | i | i | i | i
Cn1c(CCN2CCN(c3ccccn3)CC2)nc2cc(NS(=O)(=O)c3ccccc3)ccc21 | i | i | i | 9.2µM | nt | i
CC(=O)c1ccc(N2CCN(C(=S)Nc3ccccc3C(F)(F)F)CC2)cc1 | i | i | i | ? | i | i
COc1ccc(S(=O)(=O)Nc2ccc3c(c2)OCO3)cc1OC | i | i | i | i | i | i
Cc1ccccc1NC(=O)c1cccc(NC(=O)CCC(=O)O)c1 | i | i | i | i | nt | i
COc1ccc(N(C)S(=O)(=O)c2cccc(C(=O)Nc3ccc4c(c3)OCCO4)c2)cc1 | i | i | i | ? | i | i
Cn1c(=O)c2c(-c3ccc(Br)cc3)n(Cc3ccc(F)cc3)cc2n(C)c1=O | nt | i | nt | nt | i | nt
COc1cc(CNC(=O)c2ccc(Cn3nc(C)c(Cl)c3C)o2)cc(OC)c1 | i | i | i | 18µM | i | i
COc1ccc(C(=O)Nc2cc(C(C)=O)c(/C=C/N(C)C)oc2=O)cc1 | i | ? | i | i | i | i
COc1ccc(-c2cc(C(=O)Oc3cccc(C)c3C)c3ccccc3n2)cc1 | nt | ? | nt | nt | i | nt
Cc1ccc(NC(=O)c2ccc3c(=O)n4c(nc3c2)CCC4)cc1S(=O)(=O)N(C)C | i | ? | i | i | nt | i
COC(=O)c1c(-c2ccccc2)c[nH]c1C | i | 27µM | i | ? | nt | i
O=C(NCc1ccco1)c1sc2ccccc2c1Cl | i | 21µM | ? | ? | ? | ?
O=C(NCc1ccco1)C(c1ccccc1)N(Cc1ccccc1)C(=O)Cn1nnc2ccccc21 (stereo unspecified) | i | i | i | 18µM | i | i
COc1ccc(-c2nc3ccccc3o2)cc1NC(=O)COc1cc(C)cc(C)c1 | nt | i | nt | nt | nt | nt
O=C(O)c1ccc(N/N=C/C=C/c2ccc([N+](=O)[O-])o2)cc1 | i | 17µM | i | i | nt | i
SMILES | NPC1 promoter act | FLuc counter | Rab9 promoter act | ELG1 repair inh | SMN2 splice up | ELG1 genotox
Cc1cc(OC(=O)c2ccccc2Cl)cc(=O)n1C | i | 15.1µM | i | ? | i | i
Cc1oc2ccc(O)c(CN(C)Cc3ccccc3)c2c1C(=O)Nc1cccc(C(F)(F)F)c1 | nt | i | nt | nt | i | nt
O=C(NCc1ccccc1)c1cccnc1 | i | i | i | i | nt | i
Cc1cc(Nc2ccc(N(C)C)cc2)n2ncnc2n1 | i | 16.9µM | i | ? | nt | i
Cc1cc(C(=O)CSc2nnc(N)s2)c(C)n1Cc1ccco1 | 0.447µM | 3.01µM | 0.447µM | ? | ? | 1.83µM
O=c1c2ccccc2oc2ccc(NCCCn3ccnc3)cc12 | 1.4µM | 1.7µM | 1.1µM | ? | nt | ?
CC(=O)c1cnn(-c2c(Cl)cc(Cl)cc2Cl)c1C | i | i | i | ? | nt | i
CCOC(=O)c1sc(NC(=O)c2cc(-c3ccc(C)cc3)nc3ccccc23)c(C#N)c1C | i | 12µM | i | ? | i | i
CCOc1ccc(C(=O)NCC(c2ccco2)N2CCOCC2)cc1 (stereo unspecified) | i | i | i | i | nt | i
